# Most compounds without a hit are left out; they make up all but 15% or so of the library.
# ELG1 DNA repair: inhibitors of ELG1-dependent DNA repair in HEK293T cells. HEK293T ELG1-luciferase reporter, luminescence, 16 h; DNA damage induced by 5-fluorouridine. Potency, µM (top dose mostly 46.1 µM), without a hit: at the highest dose activity change, negative = inhibition, most hits filed as inhibitors. actives 2.3% (n = 330,000); further: nearly all actives have a fitted effect of over 55% in size
#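 5-Fluorouridine DNA damage + compound/DMSO, 2,000 cells/well, 16 h, 37 °C/5% CO2. ONE-Glo, 30 min RT, luminescence. Readout = decrease in reporter signal.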
# TDP1 cell noCPT: qHTS for Inhibitors of human tyrosyl-DNA phosphodiesterase 1 (TDP1): qHTS in cells in absence of CPT; Potency, µM (highest dose often 46.2 µM), inactives show top-dose activity change, negative = growth inhibition, hits mostly inhibitors; DT40 Tdp1-/- hTDP1 cells, no CPT, ATP luminescence, 48 h; actives 15% (n = 420,000); further: nearly all actives have a fitted effect of over 55% in size
#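 Camptothecin absent (DMSO only). Human TDP1-complemented DT40 knockout cells, 400 cells/well, 37 °C for minimum 48 hr; ATP measured via CellTiter-Glo, 30 min dark incubation, luminescence.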
# Gal4-VP16 FLuc: counter-screen for ROR gamma inhibitors: Gal4-VP16 reporter. Drosophila S2 Gal4-VP16 UAS-luciferase, luminescence, 20 h. Potency, µM (highest dose often 53.6 µM), inactives show top-dose activity, negative = inhibition, most hits filed as inhibitors. actives 3.5% (n = 310,000). AID 2546;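 further: Gal4-VP16 expression switched on by copper sulfate through the metallothionein promoter; nearly all actives have a fitted effect of over 50% in size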
# RORg inh: blocks mouse ROR gamma transcriptional activity | P51450 | Drosophila S2 Gal4-RORgamma UAS-luciferase reporter, 20 h | Potency, µM (series often up to 53.6 µM), for inactives: at the top dose activity change, negative = inhibition, hits mostly inhibitors | actives 5.4% (n = 310,000) | AID 2551; further: nearly all actives have a fitted effect of over 60% in size
# Target sequence (P51450 whole entry, looked up, the tested form may be a part): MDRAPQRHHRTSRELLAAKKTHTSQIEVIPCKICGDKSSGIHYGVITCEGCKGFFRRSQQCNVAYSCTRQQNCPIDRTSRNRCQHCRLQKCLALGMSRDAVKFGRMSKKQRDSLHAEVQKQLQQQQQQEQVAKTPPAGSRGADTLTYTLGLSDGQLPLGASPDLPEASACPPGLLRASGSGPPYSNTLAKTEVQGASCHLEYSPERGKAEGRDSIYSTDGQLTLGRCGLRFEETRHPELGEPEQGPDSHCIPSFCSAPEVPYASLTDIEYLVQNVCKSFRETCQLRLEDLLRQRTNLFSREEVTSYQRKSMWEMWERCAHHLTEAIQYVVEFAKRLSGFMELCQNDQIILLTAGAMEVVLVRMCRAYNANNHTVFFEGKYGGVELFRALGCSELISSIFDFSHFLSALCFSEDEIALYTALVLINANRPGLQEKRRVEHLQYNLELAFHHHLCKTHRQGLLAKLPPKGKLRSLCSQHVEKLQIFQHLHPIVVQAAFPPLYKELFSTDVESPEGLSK
#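 Using a luciferase readout, inhibitors were identified by reduced reporter activity in Drosophila cells coexpressing a copper-inducible Gal4–ROR gamma fusion and UAS-driven Photinus luciferase, incubated 20 hr after 700 uM copper sulfate.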
# ALOX12 inh: inhibitors of human 12S-lipoxygenase ALOX12; P18054; purified 12hLO, xylenol orange hydroperoxide absorbance; Potency, µM (series often up to 108 µM), without a hit: top-dose activity change, negative = inhibition, usual class: inhibitors; actives 1.1% (n = 580,000); AID 1671190
#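 Purified human 12hLO (150 nM final) in 25 mM Hepes, 0.01% Triton X-100, pH 7.0 was preincubated 15 min at room temperature with compound. Then 40 uM arachidonic acid was added, 30 min. Hydroperoxide was read by Fe-XO absorbance ratio 573/405 nm.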
# DT40 TDP1 CPT: DT40-hTDP1 cell growth loss with CPT. chicken DT40 Tdp1-/-;hTDP1 cells + 20 nM CPT, ATP luminescence, 48 h. Potency, µM (series often up to 46.2 µM), for inactives: at the top dose activity change, negative = growth inhibition, usual class: inhibitors. actives 12% (n = 420,000). AID 686979; further: nearly all actives have a fitted effect of over 55% in size
#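 Chicken DT40 Tdp1-/- cells complemented with human TDP1, 400 cells/well, exposed to compounds plus 20 nM camptothecin for at least 48 h at 37 C; viability read as ATP content by CellTiter-Glo luminescence.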
# Active calls of the source: *; i = inactive; ? = inconclusive; nt = no result shown; ! = a repeat was not active; [ ] = dose if it differs, or a comment. The call rests on the fitted dose curve; in most records, active means well fitted curve in the direction sought with a large enough effect; inconclusive means small, poorly fitted or top-dose-only effect, or another doubt; inactive means no such curve, though single readings can be large; an effect the other way counts as inactive or inconclusive. On the % scale 0 is the no-effect control and ±100 the full control effect; potency means the concentration at half of the fitted maximal effect.
SMILES,ELG1 DNA repair,TDP1 cell noCPT,Gal4-VP16 FLuc,RORg inh,ALOX12 inh,DT40 TDP1 CPT
O=c1c(C=NCCCO)c(-c2ccccc2)[nH]n1-c1nc2ccccc2s1,18.2%,?,5.1%,?,-9.9%,13µM*
NC(c1ccccc1)c1csc(Nc2cc(Oc3ccccc3)ncn2)n1 (centres undefined),nt,16.4µM*,nt,nt,35.5µM*,18.4µM*
O=C(Nc1cccc(F)c1)C1CCN(C(=O)c2ncn3c2COC(c2ccc(F)cc2)C3)CC1 (centres undefined),nt,nt,nt,nt,56.6%,nt
O=C(Nc1ccccc1-c1ccccc1)C1CCCC1,-4.9%,6.51µM*,-4.6%,-0.3%,19.9%,6.51µM*
COc1cccc(CC(=O)N2CCCCCCNC(=O)[C@H]3CCC[C@H]32)c1,nt,nt,nt,nt,45.0%,nt
Cc1ccc(C(C)C)c(OCc2n[nH]c(=S)n2Cc2ccc(Cl)cc2)c1,nt,nt,nt,nt,28.2µM*,nt
O=C(NC(=S)Nc1cccc(Cl)c1N1CCOCC1)c1cccs1,?,25.9µM*,17.8µM*,3.16µM*,?,?
C=CC[N+](C)(C)CC#Cc1ccccc1,nt,nt,nt,nt,-14.1%,nt
COc1ccccc1N1CCN(C(=O)c2sc3ncn(CC(=O)N4CCC(C)CC4)c(=O)c3c2C)CC1,-0.5%,1.84µM*,-7.2%,23.8%,-8.3%,?
Cc1c(C(=O)N(C)Cc2ccc(F)cc2)sc(=O)n1Cc1ccccc1C#N,nt,16.4µM*,nt,nt,-13.1%,23.1µM*
Cc1cccc(N2CCN(C(=O)c3ccc(CS(=O)c4cccc(Cl)c4)o3)CC2)c1C (centres undefined),nt,0.92µM*,nt,nt,?,0.82µM*
C=C(C)c1cccc(C(C)(C)NC(=O)Nn2cnnc2)c1,4.6%,0.82µM*,1.7%,-19.2%,2.2%,-9.1%
Cc1ccc(/C=C2\SC(=S)N(CCC(=O)NNS(=O)(=O)c3ccc(C)cc3)C2=O)cc1,-2.0%,-24.8%,?,?,-12.7%,0.5%
Nc1cc(F)ccc1C(=O)OCc1cccc(Cl)c1,nt,nt,nt,nt,-33.4%,nt
Cc1ccc(-n2c(-c3cc(-c4ccco4)[nH]n3)n[nH]c2=S)c(Br)c1,2.3%,-2.6%,-3.8%,8.91µM*,?,9.9%
O=C(COc1ccccc1)Nc1sc2c(c1C(=O)Nc1ccccc1)CCCCC2,nt,0.461µM*,nt,nt,?,?
O=C(NC(=S)NCc1ccccc1)c1ccccc1[N+](=O)[O-],1.9%,?,15.8µM*,7.94µM*,-6.8%,3.9%
Cc1cccc(-n2c(O)c(C=Nc3cccc(O)c3)c3ccccc3c2=O)n1,?,?,-13.9%,20.3%,?,20.6µM*
CCOC(=O)c1cc(-c2ccc(/C=C3/C(=O)N(c4ccc(C(=O)O)cc4)N=C3C)o2)ccc1Cl,-27.1%,14.6µM*,13.2%,?,-11.7%,?
CCCn1c(C(C)Nc2nc(-c3ccc(C)cc3)cs2)nc2cc(Cl)c(Cl)cc21 (centres undefined),0.2%,-36.5%,-8.5%,11.2µM*,0.9%,?
CCOc1ccccc1NC(=O)CSc1nccn1-c1cccc(C)c1,nt,18.4µM*,nt,nt,-23.2%,20.6µM*
CC1=C(C(=O)NC2CCCc3c2cnn3-c2cccc(C)c2C)OCCO1 (centres undefined),?,8.2µM*,11.2µM*,?,16.4%,20.6µM*
CCc1ccc(NC(=O)N(CCN2CCOCC2)Cc2ccc3c(c2)CCCN3CC)cc1,?,?,-4.2%,4.8%,-26.8%,?
O=C1NC(=S)S/C1=C\c1ccc2ccccc2c1,?,20.6µM*,1.5%,-12.9%,8.7%,?
COc1ccc(NC(=O)CSc2nnc(COc3ccc(C)cc3)n2Cc2ccco2)c(OC)c1,nt,nt,nt,nt,5.7%,nt
SMILES,ELG1 DNA repair,TDP1 cell noCPT,Gal4-VP16 FLuc,RORg inh,ALOX12 inh,DT40 TDP1 CPT
CCOC(=O)N1CCC(NC2CC(=O)N(CCc3ccc(OC)cc3)C2)CC1 (centres undefined),nt,nt,nt,nt,-4.7%,nt
CCN(CC)CCCn1c(=S)[nH]c2ccc(Cl)cc2c1=O,3.8%,-2.2%,?,11.2µM*,2.4%,-4.2%
O=C(c1ccco1)N1CCN(C(=O)c2ccccc2OCc2ccc(Cl)cc2)CC1,12.4%,?,nt,nt,?,?
Cc1ccc(-c2nn(-c3ccccc3)cc2NC(=O)CCl)cc1,?,2.59µM*,-3.6%,-33.5%,?,3.26µM*
Cc1ccc(S(=O)(=O)Nc2ccc(C(=O)N3CCCC3)cc2)cc1,3.0%,-20.8%,-0.3%,20.3%,1.9%,-17.6%
O=C(CC1C(=O)NCCN1Cc1ccc(F)cc1)NCCOc1cccnc1 (centres undefined),10.7%,2.7%,-8.3%,-6.4%,-7.5%,5.3%
CC(C)Cc1nc(OCC(=O)N2CCCCC2)c(C#N)c2c1CCCC2,nt,nt,nt,nt,-0.3%,nt
CCCCCNC1=CC(=O)CC(c2ccccc2)C1 (centres undefined),-29.4%,18.4µM*,-4.3%,1.0%,26.8%,?
Fc1cccc(CSC2=NCCS2)c1,nt,nt,nt,nt,5.6%,nt
CCCCCCn1c(=O)c(-c2ccccc2)c(O)c2ccccc21,0.4%,-21.7%,-11.4%,1.1%,?,13.2%
COc1cccc(OC)c1C(=O)NCCc1ccccc1,nt,-2.8%,nt,nt,-42.0%,-2.6%
COCCn1c(C)cc(C(=O)CSc2nnc(Nc3ccccc3F)s2)c1C,nt,nt,nt,nt,-13.4%,nt
CN[C@H]1CC[C@@H](c2ccc(Cl)c(Cl)c2)c2ccccc21,18.6%,15µM*,nt,nt,?,15µM*!
CCCCNC(=O)CSc1nc2cc3c(cc2c(=O)n1CCCCCC(=O)NCCc1ccc(OC)c(OC)c1)OCO3,nt,1.3%,nt,nt,-19.2%,15.5%
CCCCCCc1c(C)nc(-n2[nH]c(C)c(CCO)c2=O)[nH]c1=O,-3.2%,?,15.8µM*,3.55µM*,2.3%,?
Cn1c(NC(=O)c2cccs2)c(-c2cccs2)c(=O)c2ccccc21,-0.8%,-26.9%,-1.6%,0.0%,?,23.1µM*
COC(=O)CCC(=O)OC1(C)C(=O)C2=CN(c3ccccc3)C(c3ccc(OC)cc3)=CC2=C(Br)C1=O (centres undefined),nt,?,nt,nt,39.8µM*,?

# Compound activity from PubChem BioAssay.
